Assay [1] can be described thus: NCI Yeast Anticancer Drug Screen. Data for the rad50 strain (AID 155).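 Note: 0% = growth of vehicle-only cultures of the same strain.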 The note with it: S. cerevisiae rad50 strain growth inhibition; at 50.0 µM; hits give high values. In short, it runs like this: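 Inhibition values express reduced yeast growth in compound-treated cultures relative to vehicle-treated controls.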
A short description of assay [2]: NCI Yeast Anticancer Drug Screen. Data for the mec2-1 strain (AID 157). The note with it: S. cerevisiae mec2-1 strain, at 50.0 µM, hits give high values. In short, it runs like this:
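Cells of the genetically defined mec2-1 yeast strain are incubated with test compound. Inhibition of growth is calculated against vehicle-treated controls.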

Assay [3] can be described thus: NCI Yeast Anticancer Drug Screen. Data for the sgs1 mgt1 strain (AID 161).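 Note: 0% = growth of cultures given vehicle only.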 Conditions: S. cerevisiae sgs1 mgt1 strain, at 50.0 µM, hits give high values. In short, it runs like this: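 Mutant yeast exposed to compound; growth scored against vehicle-only wells.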
The nature of assay [4]: NCI Yeast Anticancer Drug Screen. Data for the cln2 rad14 strain (AID 165).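 Note: 0% = growth equal to vehicle treated cultures.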 Conditions: S. cerevisiae cln2 rad14 strain, at 50.0 µM, hits give high values. The essentials: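 The screen exposed genetically defined yeast (cln2 rad14) to test compounds and scored growth inhibition relative to vehicle-treated controls.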
Assay [5] is described as follows: NCI Yeast Anticancer Drug Screen. Data for the bub3 strain (AID 167). Conditions: S. cerevisiae bub3 mutant strain, at 50.0 µM, hits give high values. In short, it runs like this: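 Steps: expose the mutant yeast strain to compound; grow alongside vehicle-treated cultures; measure growth; express inhibition against the vehicle cultures.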
Assay [6] in a line: NCI Yeast Anticancer Drug Screen. Data for the mlh1 rad18 strain (AID 175). The note with it: S. cerevisiae mlh1 rad18 strain growth inhibition; at 50.0 µM; hits give high values. In short, it runs like this:
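Compound-treated yeast growth, normalised to vehicle controls. Strain bears defined DNA repair mutations.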

This is part of a sample that, as a whole, favours compounds with a hit. Of some 79,000 tested, about 15% had one in any assay. A number with no mark means an inactive call. The source made the active and inactive calls. Cut-off read from the data, not from the text of the source: active = growth inhibition above about 70%; inactive = the rest.

Consider `CC(=O)OCC(OC(C)=O)C1OC(OCc2ccccc2)C(OC(C)=O)C(OC(C)=O)C1OC(C)=O` (stereo unspecified), for which the growth inhibition is -10.1% in assay [1]; -4.2% in assay [2]; -17.6% in assay [3]; 44% in assay [4]; -3% in assay [5]; -5.85% in assay [6].

As for `CCN(c1ccccc1)S(=O)(=O)c1cc(N)ccc1C`, the growth inhibition in assay [1] is -23.8%; in assay [2] it was -10.7%; in assay [3], 2.55%; in assay [4], -2.8%; in assay [5], -0.25%; in assay [6], 4.55%.

Regarding `N#CC(NCc1ccccc1)C(O)c1ccccc1` (stereo unspecified), the growth inhibition in assay [1] was 17.8%; in assay [2], 11%; in assay [3] it was 2.25%; in assay [4], 16.8%; in assay [5], 9.25%; in assay [6], 11.9%.

As for `O=C(O)/C=C(/Br)c1ccccc1`, the growth inhibition in assay [1] is -28.9%; in assay [2], 7.9%; in assay [3], -13.8%; in assay [4], -1.55%; in assay [5], 1.4%; in assay [6], -24.4%.

On to `CNc1ccc(Cl)cc1C(N)=O`, for which the growth inhibition is 2.8% in assay [1]; 6.9% in assay [2]; 28.7% in assay [3]; -3.25% in assay [4]; 7.05% in assay [5]; 19.9% in assay [6].

As to `Fc1ccccc1/C=C/c1cnnc2ccccc12`, the growth inhibition was 19.9% in assay [1]; 11.1% in assay [2]; 16.1% in assay [3]; -20.4% in assay [4]; 5.2% in assay [5]; 3.15% in assay [6].

As for `CCN(CC)CC#CCCCN(CC)CC`, the growth inhibition in assay [1] was -29.3%; in assay [2] it was -30.2%; in assay [3] it was -27.9%; in assay [4], 1.75%; in assay [5] it was -44.5%; in assay [6], -7.6%.

With `O=[N+]([O-])c1nccn1CCC[n+]1ccc2ccccc2c1`, the growth inhibition in assay [1] was -25.4%; in assay [2], -7.7%; in assay [3], -8.6%; in assay [4], -2%; in assay [5], -13.8%; in assay [6], -17%.

Consider `CC(C)CCCC(C)C1CCC2C3CC=C4C(C)(C)C(OC(=O)c5ccccc5)CCC4(C)C3CCC12C` (stereo unspecified), for which the growth inhibition in assay [1] is 13.9%; in assay [2] it was -6.6%; in assay [3], -4.35%; in assay [4], -4.35%; in assay [5] it was 5.85%; in assay [6] it was -1.3%.

As to `Cc1cc(O)c(/C=N/c2nc(-c3ccc([N+](=O)[O-])cc3)cs2)c(=O)o1`, the growth inhibition in assay [1] is 58.1%; in assay [2], 20.9%; in assay [3], 40.8%; in assay [4], 20.1%; in assay [5] it was -7.7%; in assay [6] it was 74.1% (active).

For `O=C1OCC2Cc3ccccc3C(c3ccccc3)=C12` (stereo unspecified), the growth inhibition in assay [1] is -3.85%; in assay [2], -6.3%; in assay [3], -1.3%; in assay [4] it was -31.5%; in assay [5], 11.3%; in assay [6], -1%.

Turning to `C=CCN(CC=C)C(=O)C(=C)C`, the growth inhibition is 3.3% in assay [1]; -0.05% in assay [2]; -5.5% in assay [3]; 2.6% in assay [4]; 3.7% in assay [5]; -4.1% in assay [6].

With `CN(C)CCN=C1Nc2ccccc2C(=S)N2CSCC12` (stereo unspecified), the growth inhibition in assay [1] is -0.75%; in assay [2], 17.1%; in assay [3], -10.4%; in assay [4], -2.05%; in assay [5] it was 5.85%; in assay [6], 11.9%.

As for `CC(=O)C(N)=NCc1ccccc1`, the growth inhibition in assay [1] was 10.2%; in assay [2], 2.7%; in assay [3], -10.7%; in assay [4], 4.6%; in assay [5], 25.8%; in assay [6] it was 10.8%.

In the case of `COc1ccc(OC)c(/C=C/c2cnnc3ccccc23)c1`, the growth inhibition in assay [1] was 12.6%; in assay [2], 12.8%; in assay [3] it was 19.2%; in assay [4] it was -2.95%; in assay [5], 6.75%; in assay [6], 32%.

Regarding `COC(=O)C(O)c1ccc(C(C)C)cc1` (stereo unspecified), the growth inhibition in assay [1] is -34.5%; in assay [2], -18.6%; in assay [3] it was -13.9%; in assay [4], -33.2%; in assay [5] it was -26.4%; in assay [6], -9.2%.

For `CCCOc1ccccc1C(=O)N1CCOCC1`, the growth inhibition in assay [1] was 25%; in assay [2] it was -0.25%; in assay [3], 7.8%; in assay [4], 16.1%; in assay [5] it was 8.8%; in assay [6] it was 15.8%.

For the compound `C/C(=C\c1ccc(Cl)cc1)C(C)(C)C(=O)O`, the growth inhibition in assay [1] is 15.1%; in assay [2], -23.2%; in assay [3] it was -1.25%; in assay [4], -6.95%; in assay [5] it was 11%; in assay [6] it was 19.6%.

Take `O=C(O)CSCCOCCSCC(=O)O`: the growth inhibition in assay [1] is -15.9%; in assay [2], -54%; in assay [3], -17.1%; in assay [4], 12.1%; in assay [5], -16.3%; in assay [6] it was -15.6%.

In the case of `N#CC(CNC1CCCCC1)c1ccccc1` (stereo unspecified), the growth inhibition was -9.35% in assay [1]; -4.35% in assay [2]; 4.3% in assay [3]; -32.7% in assay [4]; 15.1% in assay [5]; 10.7% in assay [6].

In the case of `CCN(CC)CCN(C)C(=O)C(=O)c1ccccc1`, the growth inhibition is -20.1% in assay [1]; -0.85% in assay [2]; -10.6% in assay [3]; 9.75% in assay [4]; 4.8% in assay [5]; -8.2% in assay [6].
